Data published in the supplement of paper PMC6378613.

Compound: Cc1ccc(-c2ccc3c(ccc4sc5c(c43)NC[C@@H](C)NC5=O)n2)cn1
Assay: kinase activity remaining relative to vehicle control; higher = less inhibition
Procedure: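 In vitro radiometric kinase profiling of the MK2 inhibitor PF-3644022 at 0.1, 1 and 10 µM against a panel of kinases (MRC International Centre for Kinase Profiling, Dundee). Read-out is % kinase activity remaining relative to the vehicle control, mean of n=2.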

Sequence of UniProt P27448 (P27448 whole entry, looked up): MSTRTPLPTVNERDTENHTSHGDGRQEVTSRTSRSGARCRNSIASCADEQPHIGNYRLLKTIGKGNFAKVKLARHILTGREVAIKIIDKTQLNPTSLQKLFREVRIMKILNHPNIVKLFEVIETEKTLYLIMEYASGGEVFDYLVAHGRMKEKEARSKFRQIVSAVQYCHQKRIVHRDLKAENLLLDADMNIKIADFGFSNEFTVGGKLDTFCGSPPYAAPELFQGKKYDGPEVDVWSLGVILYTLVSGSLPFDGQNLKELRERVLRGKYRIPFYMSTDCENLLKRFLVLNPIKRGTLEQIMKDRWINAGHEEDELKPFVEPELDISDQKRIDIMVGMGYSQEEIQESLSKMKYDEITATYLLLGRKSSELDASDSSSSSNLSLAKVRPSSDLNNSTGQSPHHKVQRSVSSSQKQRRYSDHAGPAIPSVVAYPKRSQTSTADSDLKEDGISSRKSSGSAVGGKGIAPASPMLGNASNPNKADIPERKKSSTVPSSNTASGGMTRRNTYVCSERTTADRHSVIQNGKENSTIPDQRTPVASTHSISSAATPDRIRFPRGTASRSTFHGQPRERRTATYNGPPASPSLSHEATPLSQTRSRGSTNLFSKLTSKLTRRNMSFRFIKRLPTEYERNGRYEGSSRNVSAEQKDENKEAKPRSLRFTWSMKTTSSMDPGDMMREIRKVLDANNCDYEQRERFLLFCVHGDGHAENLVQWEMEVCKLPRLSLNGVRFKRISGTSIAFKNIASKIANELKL
Sequence of UniProt P51812 (P51812 whole entry, looked up): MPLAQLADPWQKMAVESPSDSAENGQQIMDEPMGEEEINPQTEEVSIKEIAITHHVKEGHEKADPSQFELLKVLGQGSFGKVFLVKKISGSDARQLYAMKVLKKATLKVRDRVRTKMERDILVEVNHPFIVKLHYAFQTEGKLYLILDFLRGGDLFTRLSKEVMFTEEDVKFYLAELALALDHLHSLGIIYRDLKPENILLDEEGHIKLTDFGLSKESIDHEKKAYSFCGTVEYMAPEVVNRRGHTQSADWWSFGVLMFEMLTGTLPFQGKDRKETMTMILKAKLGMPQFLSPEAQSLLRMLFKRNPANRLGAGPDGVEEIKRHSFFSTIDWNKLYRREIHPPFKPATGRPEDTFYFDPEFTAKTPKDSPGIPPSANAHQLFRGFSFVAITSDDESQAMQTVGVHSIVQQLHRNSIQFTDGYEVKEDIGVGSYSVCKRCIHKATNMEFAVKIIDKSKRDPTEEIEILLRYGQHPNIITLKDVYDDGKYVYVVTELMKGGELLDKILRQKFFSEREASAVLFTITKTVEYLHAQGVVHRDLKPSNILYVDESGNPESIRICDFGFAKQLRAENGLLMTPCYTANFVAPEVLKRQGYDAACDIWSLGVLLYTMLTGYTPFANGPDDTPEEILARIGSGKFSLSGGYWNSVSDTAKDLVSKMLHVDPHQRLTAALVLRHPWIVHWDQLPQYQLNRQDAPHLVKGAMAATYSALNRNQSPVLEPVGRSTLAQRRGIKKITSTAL
Sequence of UniProt Q9P286 (Q9P286 whole entry, looked up): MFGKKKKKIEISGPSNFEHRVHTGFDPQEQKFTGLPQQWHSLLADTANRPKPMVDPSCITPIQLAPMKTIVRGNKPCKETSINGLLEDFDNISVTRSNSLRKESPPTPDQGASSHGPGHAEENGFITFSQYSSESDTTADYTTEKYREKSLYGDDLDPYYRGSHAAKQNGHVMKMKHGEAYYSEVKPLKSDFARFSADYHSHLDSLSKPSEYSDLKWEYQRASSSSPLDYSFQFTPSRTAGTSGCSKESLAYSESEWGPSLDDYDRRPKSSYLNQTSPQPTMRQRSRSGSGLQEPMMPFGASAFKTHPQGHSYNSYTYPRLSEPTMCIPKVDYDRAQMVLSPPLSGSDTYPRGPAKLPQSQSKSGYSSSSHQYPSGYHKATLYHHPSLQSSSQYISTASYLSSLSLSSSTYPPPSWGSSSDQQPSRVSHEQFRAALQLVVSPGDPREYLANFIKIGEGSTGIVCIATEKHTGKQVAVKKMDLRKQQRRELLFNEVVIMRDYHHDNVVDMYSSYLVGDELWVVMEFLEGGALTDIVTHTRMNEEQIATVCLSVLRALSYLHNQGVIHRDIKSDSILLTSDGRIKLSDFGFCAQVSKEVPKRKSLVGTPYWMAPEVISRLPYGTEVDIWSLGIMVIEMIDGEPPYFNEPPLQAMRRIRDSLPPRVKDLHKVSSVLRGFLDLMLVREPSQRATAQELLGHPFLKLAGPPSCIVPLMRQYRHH
Sequence of UniProt Q5TCY1 (Q5TCY1 whole entry, looked up): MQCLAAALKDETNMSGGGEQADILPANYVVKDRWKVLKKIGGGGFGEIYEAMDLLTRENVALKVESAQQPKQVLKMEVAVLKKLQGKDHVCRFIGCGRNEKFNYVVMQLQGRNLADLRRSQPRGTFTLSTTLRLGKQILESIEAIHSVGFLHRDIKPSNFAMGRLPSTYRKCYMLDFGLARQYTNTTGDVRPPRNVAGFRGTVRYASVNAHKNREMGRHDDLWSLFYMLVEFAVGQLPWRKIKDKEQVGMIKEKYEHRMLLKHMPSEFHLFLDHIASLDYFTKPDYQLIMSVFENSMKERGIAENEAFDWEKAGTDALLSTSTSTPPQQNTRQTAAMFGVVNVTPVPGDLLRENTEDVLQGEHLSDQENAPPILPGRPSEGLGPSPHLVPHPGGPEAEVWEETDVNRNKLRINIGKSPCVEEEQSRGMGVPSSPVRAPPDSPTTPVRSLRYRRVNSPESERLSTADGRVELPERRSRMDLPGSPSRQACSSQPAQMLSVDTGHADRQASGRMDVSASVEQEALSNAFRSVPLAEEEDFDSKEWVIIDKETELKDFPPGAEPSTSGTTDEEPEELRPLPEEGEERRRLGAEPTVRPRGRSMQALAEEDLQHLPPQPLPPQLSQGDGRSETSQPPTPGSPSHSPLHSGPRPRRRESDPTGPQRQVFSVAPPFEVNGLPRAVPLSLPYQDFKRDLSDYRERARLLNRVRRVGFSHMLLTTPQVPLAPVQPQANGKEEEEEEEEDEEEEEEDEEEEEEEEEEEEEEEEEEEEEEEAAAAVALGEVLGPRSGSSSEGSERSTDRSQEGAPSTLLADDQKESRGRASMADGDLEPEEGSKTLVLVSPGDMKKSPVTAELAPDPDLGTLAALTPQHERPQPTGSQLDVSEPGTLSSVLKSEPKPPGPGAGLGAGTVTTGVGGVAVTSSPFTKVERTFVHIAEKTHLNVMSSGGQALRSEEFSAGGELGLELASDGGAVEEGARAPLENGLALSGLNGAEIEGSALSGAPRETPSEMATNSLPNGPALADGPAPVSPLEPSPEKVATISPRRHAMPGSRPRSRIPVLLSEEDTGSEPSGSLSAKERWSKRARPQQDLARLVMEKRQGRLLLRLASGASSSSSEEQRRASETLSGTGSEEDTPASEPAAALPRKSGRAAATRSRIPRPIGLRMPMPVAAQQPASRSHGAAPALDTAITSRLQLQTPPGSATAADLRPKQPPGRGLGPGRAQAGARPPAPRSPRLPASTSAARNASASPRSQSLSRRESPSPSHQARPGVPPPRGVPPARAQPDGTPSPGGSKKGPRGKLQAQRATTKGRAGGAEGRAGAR
Sequence of UniProt Q9UHD2 (Q9UHD2 whole entry, looked up): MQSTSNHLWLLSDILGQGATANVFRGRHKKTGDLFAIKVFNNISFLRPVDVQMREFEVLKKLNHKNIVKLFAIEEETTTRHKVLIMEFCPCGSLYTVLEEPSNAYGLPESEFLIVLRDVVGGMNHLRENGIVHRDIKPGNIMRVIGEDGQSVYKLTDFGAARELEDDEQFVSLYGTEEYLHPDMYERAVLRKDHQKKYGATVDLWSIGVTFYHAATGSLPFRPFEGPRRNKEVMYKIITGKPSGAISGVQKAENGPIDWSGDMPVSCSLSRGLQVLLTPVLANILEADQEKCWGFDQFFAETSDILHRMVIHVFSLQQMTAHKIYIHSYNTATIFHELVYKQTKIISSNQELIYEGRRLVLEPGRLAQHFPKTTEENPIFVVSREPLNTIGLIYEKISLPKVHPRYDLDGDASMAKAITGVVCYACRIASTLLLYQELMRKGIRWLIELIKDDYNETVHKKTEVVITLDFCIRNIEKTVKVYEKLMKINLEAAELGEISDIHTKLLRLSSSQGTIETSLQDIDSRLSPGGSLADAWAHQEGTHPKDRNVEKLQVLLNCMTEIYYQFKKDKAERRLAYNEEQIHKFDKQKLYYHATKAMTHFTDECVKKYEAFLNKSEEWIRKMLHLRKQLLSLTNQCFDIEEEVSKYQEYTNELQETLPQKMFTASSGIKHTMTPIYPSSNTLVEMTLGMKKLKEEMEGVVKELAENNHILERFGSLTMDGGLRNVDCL
Sequence of UniProt P51617 (P51617 whole entry, looked up): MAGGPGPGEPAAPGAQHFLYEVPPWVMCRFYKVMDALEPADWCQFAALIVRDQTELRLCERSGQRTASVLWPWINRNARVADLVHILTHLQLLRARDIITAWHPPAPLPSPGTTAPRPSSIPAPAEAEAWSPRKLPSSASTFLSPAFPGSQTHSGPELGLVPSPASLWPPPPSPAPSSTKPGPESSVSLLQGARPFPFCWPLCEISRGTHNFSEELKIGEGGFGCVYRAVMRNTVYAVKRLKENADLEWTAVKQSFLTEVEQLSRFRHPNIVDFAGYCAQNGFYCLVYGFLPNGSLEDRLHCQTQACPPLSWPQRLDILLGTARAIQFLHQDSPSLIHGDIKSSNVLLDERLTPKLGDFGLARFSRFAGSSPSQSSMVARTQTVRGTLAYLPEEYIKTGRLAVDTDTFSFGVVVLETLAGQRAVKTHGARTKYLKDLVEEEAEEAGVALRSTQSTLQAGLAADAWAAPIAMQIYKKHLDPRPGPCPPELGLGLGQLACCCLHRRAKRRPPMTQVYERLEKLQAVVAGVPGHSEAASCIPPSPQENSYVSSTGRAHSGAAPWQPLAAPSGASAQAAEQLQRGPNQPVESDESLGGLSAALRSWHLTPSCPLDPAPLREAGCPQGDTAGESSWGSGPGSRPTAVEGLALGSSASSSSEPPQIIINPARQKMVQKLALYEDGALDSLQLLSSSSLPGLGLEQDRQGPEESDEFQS

Row | Target | kinase activity remaining (inhibitor concentration 0.1 µM) [%] | kinase activity remaining (inhibitor concentration 1 µM) [%] | kinase activity remaining (inhibitor concentration 10 µM) [%]
1 | MAP4K5 (UniProt Q9Y4K4) | 111 | 108 | 61
2 | ABL (UniProt P00519) | 120 | 113 | 76
3 | TTBK1 (UniProt Q5TCY1) | 103 | 104 | 96
4 | PAK5 (UniProt Q9P286) | 108 | 101 | 101
5 | MARK3 (UniProt P27448) | 113 | 115 | 110
6 | TBK1 (UniProt Q9UHD2) | 110 | 87 | 96
7 | CHK1 (UniProt O14757) | 139 | 109 | 112
8 | GCK (UniProt P35557) | 109 | 89 | 19
9 | PKB beta (UniProt P31749) | 100 | 90 | 69
10 | EPH-A2 | 90 | 95 | 76
11 | RSK2 (UniProt P51812) | 104 | 79 | 50
12 | CDK2-Cyclin A (UniProt P24941) | 111 | 93 | 57
13 | IRAK1 (UniProt P51617) | 104 | 77 | 27
